Several values for one entry are separate records, joined by “and”; a condition that tells them apart may be missing. Identical values can stand only once. Records with an inconclusive call do not appear. Activity calls are given as the source filed them. Unless noted, the call rests on the fitted dose curve.
What was measured:
[1] = Nuclear factor erythroid 2-related factor 2/antioxidant responsive element (Nrf2/ARE) small molecule agonists: luciferase reporter gene qHTS assay in human keratinocytes (AID 1919969); further: nearly all actives have a fitted effect of over 35% in size; further: potency means the concentration at half of the fitted maximal effect
[2] = target: Gonadotropin-releasing hormone receptor (Homo sapiens) (UniProt P30968); assay: Human gonadotropin-releasing hormone receptor (GnRHR) small molecule agonists, calcium flux assay in GnRHR-HEK293 cells (AID 1920063); further: nearly all actives have a fitted effect of over 35% in size
Method in brief: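 Calcium flux, agonist mode, human GnRHR stably integrated in HEK293; dye 1 h at 37 C before compound; Ex/Em=480/540 kinetic read, 3 min; 15 concentrations, triplicate.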

[3] = target: KiSS-1 receptor (Homo sapiens) (UniProt Q969F8); assay: Human kisspeptin (KISS1R) small molecule agonists, calcium flux assay in KISS1R-HEK293 cells (AID 1920064; active means well fitted activation curve with a large enough effect in the repeat runs)
Method in brief: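 Triplicate 15-concentration series were applied to dye-loaded human KISS1R HEK293 cells, and agonist-evoked calcium fluorescence was captured for 3 min.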

[4] = G protein-coupled receptor (GPCR) small molecule agonists, calcium flux assay: HEK293 wild type cell line counter screen (AID 1920065)
Method in brief: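 Non-specific calcium responders were flagged by adding DMSO-dissolved compounds to dye-loaded cells and reading 480/540 nm fluorescence each second for 3 min; ATP served as positive control.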

[5] = p53 small molecule agonists, cell-based qHTS assay with human liver microsomes (AID 1963577);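 further: p53 response element beta-lactamase reporter cells with liver microsomes plus NADPH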
Method in brief: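 With metabolic activation: human liver microsomes (0.5 mg/mL final) plus NADPH (0.5 mg/mL final) added alongside compounds to p53RE-bla cells; 16 h 37 C exposure; beta-lactamase read by LiveBLAzer fluorescence.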

[6] = p53 small molecule agonists, cell-based qHTS assay with rat liver microsomes (AID 1963578)
Method in brief: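 Metabolic activation by rat liver microsomes and NADPH, each 0.5 mg/mL final, added right after compounds to p53RE-bla reporter cells (4,000/well, plated 5 h earlier). 16 h at 37 C, then LiveBLAzer substrate for 2 h at room temperature in the dark; fluorescence read-out.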

[7] = p53 small molecule agonists, cell-based qHTS assay with human liver microsomes: qHTS cell viability counter screen (AID 1963579); further: nearly all actives have a fitted effect of over 45% in size; further: potency means the concentration at half of the fitted maximal effect
Method in brief: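 Metabolic activation used human liver microsomes and NADPH, both 0.5 mg/mL final, over 16 hours at 37 C on p53RE-bla cells (4,000/well). Cytotoxicity measured by CellTiter-Glo luminescence, 30 min at room temperature.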

[8] = p53 small molecule agonists, cell-based qHTS assay (AID 1963582; active means well fitted activation curve with a large enough effect in the signal ratio in the repeat runs, not every such curve was filed as active; the % refers to the signal ratio; further: potency means the concentration at half of the fitted maximal effect)
Method in brief: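 Beta-lactamase reporter cells (p53RE-bla) treated with compounds for 16 h at 37 C; FRET substrate, 2 h, room temperature; fluorescence intensity.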

[9] = target: 5-hydroxytryptamine receptor 2A (Homo sapiens) (UniProt P28223); assay: 5-hydroxytryptamine receptor 2A (HTR2A) small molecule antagonists, cell-based qHTS assay (AID 1963586); further: nearly all actives have a fitted effect of over 45% in size; further: potency means the concentration at half of the fitted maximal effect
Method in brief: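 CHO cells stably expressing human HTR2A were plated for 18 h at 37 C, then loaded with calcium dye for 1 h. Compounds were preincubated 5 min at room temperature before DOI (4 nM solution) was added. Kinetic fluorescence was read for 3 min.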

[10] = target: 5-hydroxytryptamine receptor 2A (Homo sapiens) (UniProt P28223); assay: 5-hydroxytryptamine receptor 2A (HTR2A) small molecule agonists, cell-based qHTS assay (AID 1963587); further: nearly all actives have a fitted effect of over 30% in size; further: potency means the concentration at half of the fitted maximal effect
Method in brief: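 Kinetic calcium-flux fluorescence (2 min, 1 sec intervals) after compound addition in agonist mode. HTR2A-CHO cells were cultured 18 h, then dye-loaded 1 h at 37 C.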

[11] = target: Muscarinic acetylcholine receptor M1 (Homo sapiens) (UniProt P11229); assay: Cholinergic receptor muscarinic 1 (CHRM1) small molecule antagonists, cell-based qHTS assay (AID 1963588); further: nearly all actives have a fitted effect of over 40% in size
Method in brief: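 Compounds were tested at 15 concentrations in three independent runs. Dye-loaded CHRM1-CHO cells were exposed 5 min at room temperature before stimulation by acetylcholine added at 50nM. Intracellular calcium was read kinetically on FDSS for 3 min.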

[12] = target: Muscarinic acetylcholine receptor M1 (Homo sapiens) (UniProt P11229); assay: Cholinergic receptor muscarinic 1 (CHRM1) small molecule agonists, cell-based qHTS assay (AID 1963589); further: nearly all actives have a fitted effect of over 35% in size
Method in brief: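 qHTS, 15-point titration, 3 independent runs: compounds pin-transferred onto dye-loaded CHRM1-CHO cells (human M1), calcium fluorescence followed every second to detect agonism.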

[13] = cAMP Responsive Elements (CRE) small molecule antagonists, cell-based qHTS assay (AID 1963591; active means well fitted inhibition curve with a large enough effect in the signal ratio in the repeat runs, not every such curve was filed as active; the % refers to the signal ratio; further: potency means the concentration at half of the fitted maximal effect)
Method in brief: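 Fluorescence intensity from cleaved LiveBLAzer B/G substrate (2 h, room temperature) quantified CRE-bla activity in HEK 293T cells exposed 3 h to compound with 0.25 uM final NKH477.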

[14] = target: Beta-2 adrenergic receptor (Homo sapiens) (UniProt P07550); assay: Adrenergic beta2 receptor (ADRB2) small molecule agonists, cell-based qHTS assay (AID 1963593);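 further: CHO cells stably overexpressing human ADRB2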
Method in brief: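 CHO cells stably over-expressing ADRB2 were plated overnight at 37C, then dosed with compounds plus a stimulation mix containing 100uM IBMX and 25uM Ro-20-1724 for 0.5hr at room temperature. cAMP was measured by HTRF competition, 1hr.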

[15] = target: D(2) dopamine receptor (Homo sapiens) (UniProt P14416); assay: Dopamine D2 receptor (DRD2) small molecule agonists, cell-based qHTS assay (AID 1963594); further: nearly all actives have a fitted effect of over 35% in size
Method in brief: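 cAMP accumulation in DRD2-HEK293 cells measured by HTRF after 1 h detection; compounds added 10 min before NKH477 (200nM […]) forskolin-analogue stimulation, 30 min at room temperature, with Ro20-1724 present at 0.1 mM final.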

[16] = target: D(2) dopamine receptor (Homo sapiens) (UniProt P14416); assay: Dopamine D2 receptor (DRD2) small molecule antagonists, cell-based qHTS assay (AID 1963595; active means well fitted inhibition curve with a large enough effect in the signal ratio in the repeat runs, with a control signal flat; the % refers to the signal ratio)
Method in brief: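 HEK293 cells stably expressing DRD2, preincubated with 0.1 mM Ro20-1724 and compounds 10 min, were stimulated with 200 nM NKH477 plus 12 nM quinpirole for 30 min at room temperature; cAMP measured by HTRF (665/620 nm).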

[17] = p53 small molecule agonists, cell-based qHTS assay with rat liver microsomes: qHTS cell viability counter screen (AID 1963580); further: nearly all actives have a fitted effect of over 45% in size
Method in brief: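 Cytotoxicity counter screen: intracellular ATP read by CellTiter-Glo luminescence in the p53 reporter wells. HCT-116 p53RE-bla cells were treated for 16 h at 37 C alongside rat liver microsomes and NADPH, each 0.5 mg/mL final.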

[18] = target: Beta-2 adrenergic receptor (Homo sapiens) (UniProt P07550); assay: Adrenergic beta2 receptor (ADRB2) small molecule antagonists, cell-based qHTS assay (AID 1963592); further: series mostly up to about 92 µM; nearly all actives have a fitted effect of over 50% in size
Method in brief: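 Assay format: CHO-ADRB2 cells, 18-20hr seeding at 37C/5% CO2, then compound plus 1nM isoproterenol agonist mix for 0.5hr RT. Homogeneous time-resolved fluorescence cAMP detection after 1hr, expressed as 665/615 nm ratio.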

[19] = p53 small molecule agonists, cell-based qHTS assay: qHTS cell viability counter screen (AID 1963581); further: nearly all actives have a fitted effect of over 45% in size
Method in brief: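 Multiplexed with the reporter read, a CellTiter-Glo step (30 min, room temperature) gauges ATP-based viability of HCT-116 p53RE-bla cells after 16 h compound incubation at 37 C.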

[20] = cAMP Responsive Elements (CRE) small molecule agonists, cell-based qHTS assay (AID 1963590)
Method in brief: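 Quantitative HTS for CRE agonists: HEK 293T CRE-bla cells, overnight plating, 3 h compound incubation at 37 C/5% CO2, then 2 h room-temperature LiveBLAzer B/G FRET substrate loading.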
On the % scale 0 is the no-effect control and ±100 the full control effect.

Beta-2 adrenergic receptor (Homo sapiens), sequence (P07550 whole entry, looked up): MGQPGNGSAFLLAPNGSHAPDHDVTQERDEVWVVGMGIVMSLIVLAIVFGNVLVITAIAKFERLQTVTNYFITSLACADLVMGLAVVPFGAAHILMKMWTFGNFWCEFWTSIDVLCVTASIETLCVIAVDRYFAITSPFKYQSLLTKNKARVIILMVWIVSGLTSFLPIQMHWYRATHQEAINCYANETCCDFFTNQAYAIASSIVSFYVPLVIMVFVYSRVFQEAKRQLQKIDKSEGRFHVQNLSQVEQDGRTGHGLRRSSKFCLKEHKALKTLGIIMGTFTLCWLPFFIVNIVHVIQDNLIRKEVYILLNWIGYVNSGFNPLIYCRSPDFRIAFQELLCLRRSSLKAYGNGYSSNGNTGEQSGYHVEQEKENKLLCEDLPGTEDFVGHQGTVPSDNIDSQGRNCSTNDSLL
Gonadotropin-releasing hormone receptor (Homo sapiens), sequence (P30968 whole entry, looked up): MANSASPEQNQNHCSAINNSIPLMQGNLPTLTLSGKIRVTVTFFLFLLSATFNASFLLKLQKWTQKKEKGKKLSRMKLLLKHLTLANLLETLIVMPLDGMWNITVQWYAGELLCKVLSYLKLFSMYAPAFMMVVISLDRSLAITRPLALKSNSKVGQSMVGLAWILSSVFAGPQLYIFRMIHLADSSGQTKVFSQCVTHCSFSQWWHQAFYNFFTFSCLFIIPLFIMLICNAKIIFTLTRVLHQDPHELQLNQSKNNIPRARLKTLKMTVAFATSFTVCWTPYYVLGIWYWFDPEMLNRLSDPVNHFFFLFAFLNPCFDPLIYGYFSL
KiSS-1 receptor (Homo sapiens), sequence (Q969F8 whole entry, looked up): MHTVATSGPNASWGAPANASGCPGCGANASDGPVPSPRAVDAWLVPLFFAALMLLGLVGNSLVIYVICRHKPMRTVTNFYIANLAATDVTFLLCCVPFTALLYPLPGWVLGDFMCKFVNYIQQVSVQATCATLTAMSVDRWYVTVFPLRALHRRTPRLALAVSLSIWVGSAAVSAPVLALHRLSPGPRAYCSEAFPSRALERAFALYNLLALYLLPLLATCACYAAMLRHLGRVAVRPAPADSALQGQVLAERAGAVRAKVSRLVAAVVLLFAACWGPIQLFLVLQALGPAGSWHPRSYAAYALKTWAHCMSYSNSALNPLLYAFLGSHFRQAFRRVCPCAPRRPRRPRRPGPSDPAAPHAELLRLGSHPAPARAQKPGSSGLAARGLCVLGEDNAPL
5-hydroxytryptamine receptor 2A (Homo sapiens), sequence (P28223 whole entry, looked up): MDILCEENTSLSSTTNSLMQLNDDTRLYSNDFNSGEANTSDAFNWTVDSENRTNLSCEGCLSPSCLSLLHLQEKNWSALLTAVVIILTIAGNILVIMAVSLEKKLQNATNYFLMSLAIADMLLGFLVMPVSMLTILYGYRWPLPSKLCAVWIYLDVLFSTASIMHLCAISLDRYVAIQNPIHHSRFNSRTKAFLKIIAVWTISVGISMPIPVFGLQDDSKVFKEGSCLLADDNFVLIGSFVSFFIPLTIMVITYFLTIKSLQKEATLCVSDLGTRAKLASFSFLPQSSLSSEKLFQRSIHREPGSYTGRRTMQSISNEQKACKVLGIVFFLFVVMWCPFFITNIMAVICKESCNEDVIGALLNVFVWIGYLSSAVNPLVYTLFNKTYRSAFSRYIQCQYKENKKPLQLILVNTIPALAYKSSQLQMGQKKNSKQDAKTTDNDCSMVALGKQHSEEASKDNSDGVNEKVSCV
Muscarinic acetylcholine receptor M1 (Homo sapiens), sequence (P11229 whole entry, looked up): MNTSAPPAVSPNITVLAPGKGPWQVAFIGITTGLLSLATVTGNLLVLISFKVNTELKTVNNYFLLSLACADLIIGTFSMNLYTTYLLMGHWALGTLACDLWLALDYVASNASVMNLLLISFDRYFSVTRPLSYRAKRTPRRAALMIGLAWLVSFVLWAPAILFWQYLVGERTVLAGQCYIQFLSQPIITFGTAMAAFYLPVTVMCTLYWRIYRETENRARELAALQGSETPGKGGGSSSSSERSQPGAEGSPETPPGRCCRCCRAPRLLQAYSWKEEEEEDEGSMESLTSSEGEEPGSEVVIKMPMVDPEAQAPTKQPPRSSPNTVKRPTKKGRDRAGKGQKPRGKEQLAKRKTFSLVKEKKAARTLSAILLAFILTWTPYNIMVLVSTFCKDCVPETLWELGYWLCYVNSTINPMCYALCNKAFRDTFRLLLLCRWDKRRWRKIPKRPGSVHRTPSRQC
D(2) dopamine receptor (Homo sapiens), sequence (P14416 whole entry, looked up): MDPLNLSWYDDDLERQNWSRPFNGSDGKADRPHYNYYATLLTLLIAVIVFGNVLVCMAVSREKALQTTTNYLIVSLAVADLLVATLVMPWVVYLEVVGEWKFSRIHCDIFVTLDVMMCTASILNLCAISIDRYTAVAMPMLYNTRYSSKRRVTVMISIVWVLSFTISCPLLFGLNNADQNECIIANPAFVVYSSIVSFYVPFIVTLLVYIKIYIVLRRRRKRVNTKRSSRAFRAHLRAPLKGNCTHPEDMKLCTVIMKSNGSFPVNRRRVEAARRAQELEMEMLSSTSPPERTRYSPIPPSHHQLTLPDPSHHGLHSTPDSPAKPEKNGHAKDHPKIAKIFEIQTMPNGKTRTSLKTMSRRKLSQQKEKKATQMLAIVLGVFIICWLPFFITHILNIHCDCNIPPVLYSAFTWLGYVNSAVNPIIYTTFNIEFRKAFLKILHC

CCCCCCCOC(=O)c1ccc(O)cc1
inactive: Potency [1] | Potency [2] | Potency [3] | Potency [4] | Potency [5] | Potency [6] | Potency [8] | Potency [9] | Potency [11] | Potency [12] | Potency [14] | Potency [15] | Potency [16]
active: Potency [7] 36.4 µM | Potency [10] 38.9 µM | Potency [13] 38.6 µM and 45.2 µM

COC(=O)Nc1nc2ccc(C(=O)c3cccs3)cc2[nH]1
active: Potency [1] 2.66 µM
inactive: Potency [2] | Potency [3] | Potency [4] | Potency [5] | Potency [6] | Potency [17] | Potency [13] | Potency [18] | Potency [15] | Potency [16]

O=C(OC[C@H]1O[C@@H](OC(=O)c2cc(O)c(O)c(OC(=O)c3cc(O)c(O)c(O)c3)c2)[C@H](OC(=O)c2cc(O)c(O)c(OC(=O)c3cc(O)c(O)c(O)c3)c2)[C@@H](OC(=O)c2cc(O)c(O)c(OC(=O)c3cc(O)c(O)c(O)c3)c2)[C@@H]1OC(=O)c1cc(O)c(O)c(OC(=O)c2cc(O)c(O)c(O)c2)c1)c1cc(O)c(O)c(OC(=O)c2cc(O)c(O)c(O)c2)c1
inactive: activity, positive = activation [1] -5.14% [at 19 µM] | activity change [2] -0.655% [at 11.8 µM, stronger effect = higher value] | activation [3] -0.551% [at 15.8 µM] | activation [4] 0.5% [at 11.8 µM] | activation [5] -11.4% [at 13.5 µM] | activation [6] -4% [at 13.6 µM] | activity change, negative = cytotoxicity [17] 7.08% [at 13.5 µM] | activity change, negative = cytotoxicity [19] 16.3% [at 13.5 µM] | activation [20] 4.01% [at 19 µM]
active: Potency [8] 11 µM

CN(C)[C@@H](CCOc1cccc2ccccc12)c1ccccc1
active: Potency [9] 3.26 µM | Potency [10] 10.7 µM
inactive: Potency [1] | Potency [2] | Potency [3] | Potency [4] | Potency [5] | Potency [6] | Potency [17] | Potency [19] | Potency [8] | Potency [20] | Potency [18] | Potency [15] | Potency [16]

CC[C@H]1CC[C@H](NCc2cc3c(cc2OC)[C@H]2C[C@H]2C(=O)N3C)[C@H](c2ccccc2)N1
active: Potency [1] 30.6 µM
inactive: Potency [2] | Potency [3] | Potency [4] | Potency [5] | Potency [6] | Potency [7] | Potency [9] | Potency [10] | Potency [12] | Potency [13] | Potency [18] | Potency [15] | Potency [16]

CC1=NN(c2ccc(S(=O)(=O)O)cc2)C(=O)C1N=Nc1ccccc1 (centres undefined)
inactive: Potency [1] | Potency [2] | Potency [3] | Potency [4] | Potency [5] | Potency [7] | Potency [17] | Potency [19] | Potency [8] | Potency [9] | Potency [10] | Potency [11] | Potency [12] | Potency [20] | Potency [13] | Potency [18] | Potency [15] | Potency [16]
